# Inconclusive results are not listed. Activity calls are given as the source filed them.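 The calls were made as follows, unless noted: active = normalized viability below 100% at a tested concentration; inactive = the rest.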
# Experiments:
# [1] = viability loss in pontine glioma line – cell-based, SU-DIPG-XVII, MIPE5.0, CellTiter-Glo, qHTS, dose response (AID 1347060; cut-off not given, nearly all actives have AC50 up to about 26 µM;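 as to AC50: cells exposed to compound for 48 hours before viability readout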); settings: CellTiter-Glo ATP luminescence
# [2] = viability loss in pontine glioma line – cell-based, JHH-DIPG-1, MIPE4.0, CellTiter-Glo, qHTS, dose response (AID 1347062; cut-off not given, nearly all actives have AC50 up to about 27 µM;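 as to AC50: cells exposed to compound for two days before readout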); settings: JHH-DIPG-1 viability, CellTiter-Glo ATP luminescence
# [3] = viability loss in pontine glioma line – cell-based, SU-DIPG-IV, MIPE4.0, CellTiter-Glo, qHTS, dose response (AID 1347063; cut-off not given, nearly all actives have AC50 up to about 30 µM;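 also: compound exposure lasted 48 hours before the viability readout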); settings: CellTiter-Glo ATP luminescence
# [4] = viability loss in pontine glioma line – cell-based, SU-DIPG-XIII, MIPE5.0, CellTiter-Glo, qHTS, dose response (AID 1347064; cut-off not given, nearly all actives have AC50 up to about 23 µM;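 as to AC50: cells exposed to compound for 48 hours before the viability read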); settings: CellTiter-Glo ATP luminescence
# [5] = viability loss in pontine glioma line – cell-based, SU-DIPG-XXV, MIPE5.0, CellTiter-Glo, qHTS, dose response (AID 1347065; cut-off not given, nearly all actives have AC50 up to about 26 µM;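 also: cells exposed to compound for 48 hours before ATP readout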); settings: CellTiter-Glo ATP luminescence
# [6] = growth inhibition of DIPG cells – cell-based, MIPE4.0 library, CellTiter-Glo luminescence, qHTS (AID 1347066; cut-off not given, nearly all actives have AC50 up to about 30 µM;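 also: cells exposed to compound for 48 hours before readout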); settings: SU-DIPG-VI viability, CellTiter-Glo ATP luminescence
# [7] = JHH-DIPG-1 glioma cell viability, MIPE5.0 library, CellTiter-Glo luminescence, qHTS (AID 1347067; cut-off not given, nearly all actives have AC50 up to about 26 µM;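 also: cells exposed to compound for 48 hours before readout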); settings: JHH-DIPG-1 glioma viability, CellTiter-Glo ATP luminescence
# [8] = growth inhibition of DIPG cells – cell-based, MIPE5.0 library, qHTS (AID 1347068; cut-off not given, nearly all actives have IC50 up to about 30 µM;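 as to IC50: cells exposed to compound for 48 hours before viability readout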); settings: SU-DIPG-XXV viability
# [9] = drug combination growth inhibition, ovarian cancer – cell-based, oncology-focused library, rucaparib conditional, profiling panel (AID 1508598); settings: patient-derived ovarian cancer cells, CellTiter-Glo viability, 144 h, stronger effect = lower value
# [10] = viability loss with induced miR-34 in A549 – imaging, A549 dox-inducible miR-34, nuclei and caspase counts, primary screen (AID 1347080;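 active = compounds whose cell count with miR-34 switched on is under 0.7 times the count with it off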); settings: A549 miR-34 inducible, Hoechst nuclei count, 48 h
smiles,measurement,setting,value
CN1CCCN(C(=O)c2cccc(-c3ccc(/C=C4/C(=O)Nc5ccc(Cl)cc54)o3)c2)CC1,AC50,[1],8.33 µM (active)
same,AC50,[2],20.9 µM (active)
same,AC50,[3],9.35 µM (active)
same,AC50,[4],7.42 µM (active)
same,AC50,[5],10.5 µM (active)
same,AC50,[6],10.5 µM (active)
same,AC50,[7],2.35 µM (active)
same,IC50,[8],29.5 µM (active)
same,viability,"[9]; at 0.000305 µM, OCI-C5x cells, with rucaparib 10 µM, 100% = cells with rucaparib alone",101% (inactive)
same,viability,"[9]; at 0.000305 µM, OCI-C5x cells, without rucaparib",96.5% (active)
same,viability,"[9]; at 0.000305 µM, OCI-P5x cells, with rucaparib 20 µM, 100% = cells with rucaparib alone",105% (inactive)
same,viability,"[9]; at 0.000305 µM, OCI-P5x cells, without rucaparib",105% (inactive)
same,viability,"[9]; at 0.00122 µM, OCI-C5x cells, with rucaparib 10 µM, 100% = cells with rucaparib alone",103% (inactive)
same,viability,"[9]; at 0.00122 µM, OCI-C5x cells, without rucaparib",102% (inactive)
same,viability,"[9]; at 0.00122 µM, OCI-P5x cells, with rucaparib 20 µM, 100% = cells with rucaparib alone",107% (inactive)
same,viability,"[9]; at 0.00122 µM, OCI-P5x cells, without rucaparib",103% (inactive)
same,viability,"[9]; at 0.00488 µM, OCI-C5x cells, with rucaparib 10 µM, 100% = cells with rucaparib alone",99.3% (active)
same,viability,"[9]; at 0.00488 µM, OCI-C5x cells, without rucaparib",104% (inactive)
same,viability,"[9]; at 0.00488 µM, OCI-P5x cells, with rucaparib 20 µM, 100% = cells with rucaparib alone",106% (inactive)
same,viability,"[9]; at 0.00488 µM, OCI-P5x cells, without rucaparib",106% (inactive)
same,viability,"[9]; at 0.0195 µM, OCI-C5x cells, with rucaparib 10 µM, 100% = cells with rucaparib alone",90.6% (active)
same,viability,"[9]; at 0.0195 µM, OCI-C5x cells, without rucaparib",99.3% (active)
same,viability,"[9]; at 0.0195 µM, OCI-P5x cells, with rucaparib 20 µM, 100% = cells with rucaparib alone",97.1% (active)
same,viability,"[9]; at 0.0195 µM, OCI-P5x cells, without rucaparib",103% (inactive)
same,viability,"[9]; at 0.0781 µM, OCI-C5x cells, with rucaparib 10 µM, 100% = cells with rucaparib alone",108% (inactive)
same,viability,"[9]; at 0.0781 µM, OCI-C5x cells, without rucaparib",107% (inactive)
same,viability,"[9]; at 0.0781 µM, OCI-P5x cells, with rucaparib 20 µM, 100% = cells with rucaparib alone",109% (inactive)
same,viability,"[9]; at 0.0781 µM, OCI-P5x cells, without rucaparib",102% (inactive)
same,viability,"[9]; at 0.313 µM, OCI-C5x cells, with rucaparib 10 µM, 100% = cells with rucaparib alone",105% (inactive)
same,viability,"[9]; at 0.313 µM, OCI-C5x cells, without rucaparib",111% (inactive)
same,viability,"[9]; at 0.313 µM, OCI-P5x cells, with rucaparib 20 µM, 100% = cells with rucaparib alone",100% (active)
same,viability,"[9]; at 0.313 µM, OCI-P5x cells, without rucaparib",94.8% (active)
same,viability,"[9]; at 1.25 µM, OCI-C5x cells, with rucaparib 10 µM, 100% = cells with rucaparib alone",98% (active)
same,viability,"[9]; at 1.25 µM, OCI-C5x cells, without rucaparib",96.2% (active)
same,viability,"[9]; at 1.25 µM, OCI-P5x cells, with rucaparib 20 µM, 100% = cells with rucaparib alone",95.1% (active)
same,viability,"[9]; at 1.25 µM, OCI-P5x cells, without rucaparib",93.4% (active)
same,viability,"[9]; at 5 µM, OCI-C5x cells, with rucaparib 10 µM, 100% = cells with rucaparib alone",2.49% (active)
same,viability,"[9]; at 5 µM, OCI-C5x cells, without rucaparib",2.79% (active)
same,viability,"[9]; at 5 µM, OCI-P5x cells, with rucaparib 20 µM, 100% = cells with rucaparib alone",1.66% (active)
same,viability,"[9]; at 5 µM, OCI-P5x cells, without rucaparib",1.82% (active)
O=C(O)C1=CO[C@@H](O[C@@H]2O[C@H](CO)[C@@H](O)[C@H](O)[C@H]2O)[C@@H]2C(CO)=CC[C@H]12,outcome,[1],inactive
same,outcome,[2],inactive
same,outcome,[3],inactive
same,outcome,[4],inactive
same,outcome,[6],inactive
same,outcome,[7],inactive
same,outcome,[8],inactive
Cn1c2ccccc2c2c3c(c4c5ccccc5n(CCC#N)c4c21)CNC3=O,AC50,[1],8.33 µM (active)
same,outcome,[2],inactive
same,AC50,[3],0.148 µM (active)
same,AC50,[4],13.2 µM (active)
same,AC50,[5],7.42 µM (active)
same,AC50,[7],11.8 µM (active)
same,fold change,"[10]; stronger effect = lower value, cell number ratio, induced over uninduced",0.591 (active)
same,fold change,[10]; measured here: relative caspase fold change +Dox/-Dox,1.06
same,cell count,"[10]; measured here: total cells with miR-34 induction, stronger effect = lower value",1520
same,cell count,[10]; measured here: total cells without miR-34 induction,2580
Cc1cc(OCCCS(C)(=O)=O)cc(C)c1-c1cccc(COc2ccc3c(c2)OC[C@H]3CC(=O)O)c1,outcome,[1],inactive
same,outcome,[2],inactive
same,outcome,[3],inactive
same,outcome,[4],inactive
same,outcome,[5],inactive
same,outcome,[7],inactive
same,outcome,[8],inactive
COc1ccc(S(=O)(=O)N(C(C)=O)c2ccccc2/C=C/c2cc[n+]([O-])cc2)cc1,AC50,[1],1.48 µM (active)
same,AC50,[2],0.935 µM (active)
same,AC50,[3],0.372 µM (active)
same,AC50,[4],2.63 µM (active)
same,AC50,[5],1.18 µM (active)
same,AC50,[7],1.86 µM (active)

# — PubChem BioAssay
